Laboratory results reported in the supplement of paper PMC7411054.
Structures can show the parent of a compound that is named as a salt.

Tests used:
Conditions in all cases: treatment time: 24 h
A549-ACTB-RAB5A [1] = assay: lowest phenotypically active concentration; higher = less potent
Procedure, shortened: (§1)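 Each of fifteen gene-edited A549, HepG2 and WPMY1 reporter lines, marked with BFP for segmentation and GFP and RFP/FusionRed, was treated in four wells at 0.3, 1, 3 or 9 µM for 24 h prior to live imaging. Normalisation of per-well live-cell features used solvent control wells. Deviation needed ≥3 of 4 wells beyond the 95th percentile of control Euclidean distances, and reproducibility needed a median replicate Pearson correlation above the 95th percentile of non-replicates. Both were required for phenotypic activity.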

A549-GM130-SQSTM1 [2] = assay: as above
Procedure, shortened: as §1

A549-TUBA1B-RELA [3] = assay: as above
Procedure, shortened: as §1

HepG2-ACTB-RAB5A [4] = assay: as above
Procedure, shortened: as §1

WPMY1-CANX-COX4 [5] = assay: as above
Procedure, shortened: as §1

A549-ACTB-RAB5A [6] = assay: phenotypically active (imaging signature differs from DMSO and reproducible) at any of 0.3-9 uM (binary (1 = active, 0 = inactive)); higher = active
Procedure, shortened: as §1

A549-CANX-COX4 = assay: as above
Procedure, shortened: as §1

A549-GM130-SQSTM1 [7] = assay: as above
Procedure, shortened: as §1

A549-TP53BP1-CLTA = assay: as above
Procedure, shortened: as §1

A549-TUBA1B-RELA [8] = assay: as above
Procedure, shortened: as §1

HepG2-ACTB-RAB5A [9] = assay: as above
Procedure, shortened: as §1

HepG2-CANX-COX4 = assay: as above
Procedure, shortened: as §1

HepG2-GM130-SQSTM1 = assay: as above
Procedure, shortened: as §1

HepG2-TP53BP1-CLTA = assay: as above
Procedure, shortened: as §1

HepG2-TUBA1B-RELA = assay: as above
Procedure, shortened: as §1

WPMY1-ACTB-RAB5A = assay: as above
Procedure, shortened: as §1

WPMY1-CANX-COX4 [10] = assay: as above
Procedure, shortened: as §1

WPMY1-GM130-SQSTM1 = assay: as above
Procedure, shortened: as §1

WPMY1-TP53BP1-CLTA = assay: as above
Procedure, shortened: as §1

WPMY1-TUBA1B-RELA = assay: as above
Procedure, shortened: as §1

| Compound | lowest phenotypically active concentration (A549-ACTB-RAB5A [1]) [µM] | lowest phenotypically active concentration (A549-GM130-SQSTM1 [2]) [µM] | lowest phenotypically active concentration (A549-TUBA1B-RELA [3]) [µM] | lowest phenotypically active concentration (HepG2-ACTB-RAB5A [4]) [µM] | lowest phenotypically active concentration (WPMY1-CANX-COX4 [5]) [µM] | phenotypically active (A549-ACTB-RAB5A [6]) | phenotypically active (A549-CANX-COX4) | phenotypically active (A549-GM130-SQSTM1 [7]) | phenotypically active (A549-TP53BP1-CLTA) | phenotypically active (A549-TUBA1B-RELA [8]) | phenotypically active (HepG2-ACTB-RAB5A [9]) | phenotypically active (HepG2-CANX-COX4) | phenotypically active (HepG2-GM130-SQSTM1) | phenotypically active (HepG2-TP53BP1-CLTA) | phenotypically active (HepG2-TUBA1B-RELA) | phenotypically active (WPMY1-ACTB-RAB5A) | phenotypically active (WPMY1-CANX-COX4 [10]) | phenotypically active (WPMY1-GM130-SQSTM1) | phenotypically active (WPMY1-TP53BP1-CLTA) | phenotypically active (WPMY1-TUBA1B-RELA) |
| --- | --- | --- | --- | --- | --- | --- | --- | --- | --- | --- | --- | --- | --- | --- | --- | --- | --- | --- | --- | --- |
| CCCCCCCCCCNCCSSCc1ccc(Cl)cc1 | 9 | 3 | 3 | 3 | 3 | 1 (active) | 1 (active) | 1 (active) | 1 (active) | 1 (active) | 1 (active) | 1 (active) | 1 (active) | 1 (active) | 1 (active) | 0 (inactive) | 1 (active) | 1 (active) | 1 (active) | 0 (inactive) |
| CC[C@]12CCCN3CCc4c(n(c5ccccc45)C(=O)C1)[C@@H]32 [Eburnamonine (-)] | 9 | 9 | 9 | 9 | 9 | 1 (active) | 1 (active) | 1 (active) | 1 (active) | 1 (active) | 1 (active) | 0 (inactive) | 0 (inactive) | 1 (active) | 1 (active) | 1 (active) | 1 (active) | 0 (inactive) | 1 (active) | 1 (active) |
| O=C1NC(=O)[C@@H](c2cn3c4c(cccc24)CCC3)[C@@H]1c1c[nH]c2ccccc12 [tivantinib] | 1 | 1 | 3 | 1 | 1 | 1 (active) | 1 (active) | 1 (active) | 1 (active) | 1 (active) | 1 (active) | 1 (active) | 1 (active) | 1 (active) | 1 (active) | 1 (active) | 1 (active) | 1 (active) | 1 (active) | 1 (active) |
| COc1ccc(-c2cnc(-c3cccc4c3-c3ccccc3C4=O)o2)cc1 | ≤ 0.3 | ≤ 0.3 | ≤ 0.3 |  | ≤ 0.3 | 1 (active) | 1 (active) | 1 (active) | 1 (active) | 1 (active) | 0 (inactive) | 0 (inactive) | 0 (inactive) | 0 (inactive) | 0 (inactive) | 1 (active) | 1 (active) | 1 (active) | 1 (active) | 1 (active) |
| CCc1cncnc1N1CCN(Cc2nc3cc(C(F)(F)F)ccc3[nH]2)CC1 | 3 | 9 |  | 9 |  | 1 (active) | 1 (active) | 1 (active) | 0 (inactive) | 0 (inactive) | 1 (active) | 1 (active) | 1 (active) | 1 (active) | 1 (active) | 0 (inactive) | 0 (inactive) | 0 (inactive) | 0 (inactive) | 1 (active) |
| CC(C)(C)c1cc(C(=O)/C=C/c2ccc(C(=O)O)cc2)cc(C(C)(C)C)c1 | ≤ 0.3 | 1 | 1 | ≤ 0.3 | ≤ 0.3 | 1 (active) | 1 (active) | 1 (active) | 0 (inactive) | 1 (active) | 1 (active) | 1 (active) | 1 (active) | 1 (active) | 0 (inactive) | 1 (active) | 1 (active) | 1 (active) | 1 (active) | 1 (active) |
| CC1(C)O[C@@H]2C[C@H]3[C@@H]4C[C@H](F)C5=CC(=O)C=C[C@]5(C)[C@@]4(F)[C@@H](O)C[C@]3(C)[C@]2(C(=O)CO)O1 [fluocinolone acetonide] | ≤ 0.3 | ≤ 0.3 | ≤ 0.3 |  |  | 1 (active) | 1 (active) | 1 (active) | 1 (active) | 1 (active) | 0 (inactive) | 0 (inactive) | 0 (inactive) | 0 (inactive) | 0 (inactive) | 1 (active) | 0 (inactive) | 0 (inactive) | 0 (inactive) | 0 (inactive) |
| COc1c(Cl)cc2c([nH]c3cnccc32)c1NC(=O)c1cccnc1C [ML 120B dihydrochloride] | 9 | 3 | 9 | 9 |  | 1 (active) | 1 (active) | 1 (active) | 0 (inactive) | 1 (active) | 1 (active) | 1 (active) | 0 (inactive) | 1 (active) | 0 (inactive) | 0 (inactive) | 0 (inactive) | 0 (inactive) | 0 (inactive) | 0 (inactive) |
| CN(C)c1ccc(/C=C2\C(=O)Nc3ccccc32)cc1 | 9 | 3 | 9 |  | 3 | 1 (active) | 1 (active) | 1 (active) | 1 (active) | 1 (active) | 0 (inactive) | 0 (inactive) | 1 (active) | 1 (active) | 1 (active) | 1 (active) | 1 (active) | 1 (active) | 1 (active) | 0 (inactive) |
| N#C/C(=C/c1ccc(O)c(O)c1)C(=O)NCCCCc1ccccc1 | 9 | 9 | 9 | 9 | 9 | 1 (active) | 1 (active) | 1 (active) | 0 (inactive) | 1 (active) | 1 (active) | 1 (active) | 1 (active) | 1 (active) | 0 (inactive) | 1 (active) | 1 (active) | 1 (active) | 1 (active) | 1 (active) |
| COc1cc2ncnc(Nc3cccc(Br)c3)c2cc1OC | 3 | 9 | 3 |  | 9 | 1 (active) | 1 (active) | 1 (active) | 1 (active) | 1 (active) | 0 (inactive) | 0 (inactive) | 1 (active) | 1 (active) | 1 (active) | 0 (inactive) | 1 (active) | 1 (active) | 1 (active) | 0 (inactive) |
| Cc1cc2c(F)c(Oc3ncnn4cc(OC[C@@H](C)OC(=O)[C@H](C)N)c(C)c34)ccc2[nH]1 [brivanib-alaninate] | 9 | 9 |  | 9 | 3 | 1 (active) | 1 (active) | 1 (active) | 1 (active) | 0 (inactive) | 1 (active) | 1 (active) | 1 (active) | 1 (active) | 1 (active) | 1 (active) | 1 (active) | 1 (active) | 1 (active) | 1 (active) |
| CC(C)c1cnn2c(NCc3ccccc3)cc(NCCCCCCN)nc12 [BS 181 dihydrochloride] | 9 |  | 9 |  | 9 | 1 (active) | 1 (active) | 0 (inactive) | 1 (active) | 1 (active) | 0 (inactive) | 0 (inactive) | 0 (inactive) | 0 (inactive) | 0 (inactive) | 0 (inactive) | 1 (active) | 0 (inactive) | 1 (active) | 1 (active) |
| Nc1ncnc2[nH]nc(Nc3ccc(F)cc3)c12 | 9 |  | 9 | 9 | 9 | 1 (active) | 1 (active) | 0 (inactive) | 0 (inactive) | 1 (active) | 1 (active) | 0 (inactive) | 1 (active) | 1 (active) | 1 (active) | 1 (active) | 1 (active) | 1 (active) | 1 (active) | 1 (active) |
| CC(C)C(=O)SCCCCCCC(=O)Nc1nc(-c2ccccc2)cs1 | 1 |  | 9 |  | 1 | 1 (active) | 1 (active) | 0 (inactive) | 0 (inactive) | 1 (active) | 0 (inactive) | 1 (active) | 0 (inactive) | 0 (inactive) | 0 (inactive) | 1 (active) | 1 (active) | 1 (active) | 1 (active) | 1 (active) |
| COc1cc2c(cc1NS(=O)(=O)c1ccc(Br)cc1C)n(C)c(=O)n2C | 3 |  |  | 9 |  | 1 (active) | 1 (active) | 0 (inactive) | 1 (active) | 0 (inactive) | 1 (active) | 1 (active) | 1 (active) | 0 (inactive) | 1 (active) | 0 (inactive) | 0 (inactive) | 0 (inactive) | 0 (inactive) | 0 (inactive) |
| CC(C)n1c(/C=C/[C@@H](O)C[C@@H](O)CC(=O)O)c(-c2ccc(F)cc2)c2ccccc21 [fluvastatin] | 1 | 9 |  | 1 | 3 | 1 (active) | 1 (active) | 1 (active) | 1 (active) | 0 (inactive) | 1 (active) | 1 (active) | 1 (active) | 1 (active) | 1 (active) | 1 (active) | 1 (active) | 1 (active) | 1 (active) | 1 (active) |
| C[C@@H]1C[C@H]2[C@@H]3CCC4=CC(=O)C=C[C@]4(C)[C@@]3(Cl)[C@@H](O)C[C@]2(C)[C@@]1(OC(=O)c1ccco1)C(=O)CCl [mometasone furoate] | ≤ 0.3 | ≤ 0.3 | ≤ 0.3 |  |  | 1 (active) | 1 (active) | 1 (active) | 1 (active) | 1 (active) | 0 (inactive) | 0 (inactive) | 0 (inactive) | 0 (inactive) | 0 (inactive) | 0 (inactive) | 0 (inactive) | 1 (active) | 0 (inactive) | 0 (inactive) |
| Nc1nccc(-c2ccc3noc(-c4ccc(Cl)cc4)c3c2)n1 [PIM-1 Inhibitor 2] | 3 | 3 |  |  | 9 | 1 (active) | 1 (active) | 1 (active) | 1 (active) | 0 (inactive) | 0 (inactive) | 0 (inactive) | 0 (inactive) | 1 (active) | 0 (inactive) | 1 (active) | 1 (active) | 1 (active) | 1 (active) | 1 (active) |
| O=C(Nc1ccccc1)c1cc([N+](=O)[O-])ccc1Cl | 9 | 9 | 3 | 9 | 9 | 1 (active) | 1 (active) | 1 (active) | 0 (inactive) | 1 (active) | 1 (active) | 0 (inactive) | 0 (inactive) | 0 (inactive) | 0 (inactive) | 0 (inactive) | 1 (active) | 0 (inactive) | 0 (inactive) | 0 (inactive) |
| COc1ccc(-c2cc(=O)c3c(O)cc(O)cc3o2)cc1O [Diosmetin] | 9 | 9 | 9 |  | 9 | 1 (active) | 1 (active) | 1 (active) | 0 (inactive) | 1 (active) | 0 (inactive) | 0 (inactive) | 0 (inactive) | 0 (inactive) | 1 (active) | 0 (inactive) | 1 (active) | 0 (inactive) | 1 (active) | 1 (active) |
| C[C@@H](Nc1ncnc2[nH]c(-c3ccc(O)cc3)cc12)c1ccccc1 [PKI 166 hydrochloride] | 3 | 3 | 3 |  | 3 | 1 (active) | 1 (active) | 1 (active) | 1 (active) | 1 (active) | 0 (inactive) | 1 (active) | 0 (inactive) | 1 (active) | 1 (active) | 1 (active) | 1 (active) | 1 (active) | 1 (active) | 1 (active) |
| CN1CCc2cccc3c2[C@H]1Cc1ccc(O)c(O)c1-3 [r(-)-apomorphine] | 9 | 9 | 9 |  | 9 | 1 (active) | 1 (active) | 1 (active) | 1 (active) | 1 (active) | 0 (inactive) | 0 (inactive) | 0 (inactive) | 0 (inactive) | 0 (inactive) | 1 (active) | 1 (active) | 1 (active) | 0 (inactive) | 1 (active) |
